HCMV inh: blocks human cytomegalovirus replication | HFF cells, HCMV-luciferase reporter, 72 h; hits give low values | 410,000 tested, 4.5% active | activity change, negative = inhibition, % at 57.5 µM; in the data active = activity change below about -60%; inconclusive = no clear call, values can overlap the other calls; inactive = above about -39%
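HFF cells seeded 16 h at 37C, treated with compounds, infected with luciferase-reporter HCMV at MOI 1 PFU/cell; luciferase read at 72 h post infection, normalized to buffer-only and Salinomycin controls.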
HCV inhibitor: blocks hepatitis C virus; Huh7.5.1 HCVcc-Cre infection, luciferase reporter, 44 h; Potency, µM (titrated, usually from 41.8 µM), without a hit: top-dose activity change, negative = inhibition, most hits filed as inhibitors; 340,000 tested, 3.4% active; active = well fitted inhibition curve with a large enough effect; inconclusive = small, poorly fitted or top-dose-only effect, or another doubt; inactive = no such curve, though single readings can be large or run the other way; note: potency is the fitted concentration of half-maximal effect
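Cells (1,000/well) were plated 4 h before compound, then infected with HCVcc-Cre virus (~0.5 moi). After 44 h further culture, infection was read as luciferase luminescence following a 15 min substrate incubation at room temperature.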
MARV entry inh: Marburg virus entry inhibition. Potency, µM (doses to about 37.8 µM), for the others: at the top dose activity change, negative = inhibition, usual class: inhibitors. Marburg virus pseudotyped entry inhibition, cell reporter. 300,000 tested, 1.8% active; calls by dose curve; tested in HEK293 cells; note: potency is the fitted concentration of half-maximal effect
VACV Venus inh: vaccinia inhibition (Venus reporter). 330,000 tested, 0.46% active. Potency, µM (top dose mostly 36.5 µM), inactives show top-dose activity change, negative = inhibition, usual class: inhibitors. AID 720580. Vaccinia virus Venus reporter expression, fluorescence; calls by dose curve; tested in A549 cells; note: potency is the fitted concentration of half-maximal effect; nearly all actives have a fitted effect of over 30% in size
Vaccinia mCherry: vaccinia inhibition (mCherry reporter); Vaccinia virus mCherry reporter infection, fluorescence; Potency, µM (doses to about 36.5 µM), inactives show top-dose activity change, negative = inhibition, actives largely listed as inhibitors; 310,000 tested, 0.63% active; AID 720579; calls by dose curve; tested in A549 cells; note: potency is the fitted concentration of half-maximal effect; nearly all actives have a fitted effect of over 35% in size
LASV entry inh: Lassa virus entry inhibition | Lassa virus pseudotype entry inhibition, cell reporter | Potency, µM (titrated, usually from 37.9 µM), without a hit: top-dose activity change, negative = inhibition, actives largely listed as inhibitors | 300,000 tested, 1.2% active | AID 540256; calls by dose curve; tested in HEK293 cells; note: potency is the fitted concentration of half-maximal effect; nearly all actives have a fitted effect of over 50% in size
Starred values were filed as active, the others as inactive; i = inactive; ? = inconclusive; / = no result given; ! = not active in a repeat; [ ] = remark or other dose. Rows were chosen to be rich in hits. Some 7.8% of all compounds tested hit in one or more screens of this group. % is set by controls: 0 for no effect and ±100 for the full control effect.

SMILES	HCMV inh	HCV inhibitor	MARV entry inh	VACV Venus inh	Vaccinia mCherry	LASV entry inh
Cc1c(C(=O)Nc2ccc(-n3cnnn3)cc2)oc2ccccc12	-65*	4%	17%	-8%	-14%	-20%
CCCCN(Cc1cccs1)S(=O)(=O)c1ccc(-c2ccc(=O)[nH]n2)s1	-68*	-22%	-3%[46.1 µM]	-23%	-14%	0%[46.1 µM]
Oc1ccc2ccccc2c1C=NNc1ccccn1	-98*	3.2µM*	5.6µM*	?	?	?
Cc1ccc(C)c(N2CCN(C(=O)Cn3nc(Cc4cccnc4)c4ccccc4c3=O)CC2)c1	?	/	?	-18%	i	?
COc1ccc2c(c1)c1c(c(=O)n(-c3ccc(F)c(Cl)c3)c(=O)n1Cc1cccc(C)c1)n2C	12	/	/	-5%	-12%	28%[46.1 µM]
CC1=CC[C@@H](COc2ccccc2)O[C@@]2(C1)C(=O)N(CC1CC1)c1ccccc12	/	/	20%[14.2 µM]	/	/	/
Cc1c(C(=O)N(C)c2cccc(C(F)(F)F)c2)sc2nc3n(c(=O)c12)CCCCC3	-76*	/	/	-6%[7.34 µM]	-4%[7.34 µM]	4%[46.1 µM]
CCN1CCN(CC2COc3ccccc3O2)CC1 (stereo not drawn)	-64*	8%	/	/	/	/
COC(=O)/C=C1/S/C(=N/NC(=O)c2ccccc2C)NC1=O	-105*	14%	5%	/	/	19%
O=C(CSc1n[nH]c(-c2ccccc2Cl)n1)NCCc1ccccc1	4	/	/	-14%	-9%	-20%[46.1 µM]
CC1(C)CC2CC(C)(CN2S(=O)(=O)c2ccc(C(=O)Nc3ccc(Cl)c(S(=O)(=O)N4CCOCC4)c3)cc2)C1 (stereo not drawn)	-98*	?	3.5µM*	-12%	-11%	?
CC1(C)CCC[C@]2(C)[C@H]3CC(=O)O[C@]3(C)CC[C@@H]12	-14	15%	-1%	-1%	-10%	-13%
c1ccc(C2c3[nH]c4ccccc4c3CCN2Cc2cccn2-c2ccccn2)nc1 (stereo not drawn)	10	?	/	/	/	/
CCN(CC)S(=O)(=O)c1cccc(C(=O)N/N=C(\C)c2ccc(O)cc2O)c1	-95*	8.9µM*	7.9µM*	?	?	?
CCCNS(=O)(=O)c1ccc(OCC(=O)N2CCN(Cc3ccccc3)CC2)cc1	-37	-14%	?	/	/	18µM*
O=S(=O)(c1ccc(Oc2ccc(Br)cc2)cc1)N1CCOCC1	-73*	?	?	?	/	?
COc1cc(NC(=O)CC2C(=O)N(c3cccc(C)c3)C(=O)N2Cc2ccc(F)cc2)cc(OC)c1 (stereo not drawn)	-39	/	/	-14%	-11%	?
O=C(C1CCC(Cn2c(=O)c3sccc3n(Cc3ccccc3F)c2=O)CC1)N1CCOCC1 (stereo not drawn)	-37	/	/	-17%	-14%	1%[46.1 µM]
O=C(c1ccccc1)N1CCN(c2nc3ccc([N+](=O)[O-])cc3s2)CC1	-67*	?	/	?	-16%	/
Cc1cc(Cl)ccc1NC(=O)c1cc(S(=O)(=O)N2CCOCC2)cn1C	?	/	/	-7%	-5%	0%[46.1 µM]
Cn1ncc2c(Nc3cccc(C#N)c3)ncnc21	-9	/	/	-9%	-20%	7%[46.1 µM]
COc1cc2c(NC3CCN(C(C)C)CC3)nc(N3CCCN(C)CC3)nc2cc1OCCCN1CCCC1	/	/	/	1µM*	0.89µM*	/
CCOC(=O)N1CCN(c2cc(N3CCOCC3)c(F)cc2[N+](=O)[O-])CC1	6	-13%	-7%	-6%	-11%	7.9µM*
Oc1ccccc1N=Cc1c(O)ccc2ccccc12	-70*	-7%	-13%[46.1 µM]	-22%	-21%	-5%[46.1 µM]
O=C(CN(CC(=O)Nc1ccc(Br)cc1)CC(=O)Nc1ccc(Br)cc1)Nc1ccc(Br)cc1	-17	/	/	/	/	/
SMILES	HCMV inh	HCV inhibitor	MARV entry inh	VACV Venus inh	Vaccinia mCherry	LASV entry inh
C=C(c1nc2ccccc2s1)C1Cc2cccc3c2N(CCC3)C1 (stereo not drawn)	/	/	/	i	i	/
NCCCCC(NC(CCc1ccccc1)C(=O)O)C(=O)N1CCCC1C(=O)O (stereo not drawn)	/	/	/	?	-5%	/
CC1(C)CCC[C@]2(C)[C@H]3Cc4cc(O)ccc4O[C@]3(C)CC[C@@H]12	-88*	?	/	?	?	/
CCCCCn1c(=O)c(C(=O)Nc2ccccc2)c(O)c2ccccc21	2	4%	/	/	/	/
CCS(=O)(=O)N1CC(=O)N(c2cc(Cl)ccc2C)C(C)(C(=O)NC2CCCCCC2)C1 (stereo not drawn)	?	/	/	-8%	-12%	2%[46.1 µM]
COc1ccc(C2c3[nH]c4ccccc4c3C[C@H]3C(=O)N(c4ccccc4C(=O)N4CCC[C@@H]4C(=O)O)C(=O)N23)cc1 (stereo partly drawn)	36	12%	/	13%	2%	/
Oc1c(N=NC(=S)Nc2ccccc2F)c2ccccc2n1Cc1ccc(Cl)cc1	72	?	?	/	/	?
CCCCNc1c(-c2ccc(-c3cccc(Cl)c3)cc2)nc2ccccn12	111	?	/	-28%	?	/
COc1ccc(C(=O)CSc2nnc(C3CCCCC3)n2N)c(OC)c1	5	10µM*	?	-26%	/	?
CC(=O)Nc1ccc(NC(=O)c2sc3nc4n(c(=O)c3c2C)CCCCC4)cc1	-82*	?	-20%	/	/	?
CCOC(=O)[C@]12Cc3cc(OC)ccc3[C@H]1N(Cc1ccccc1)C(=O)c1cc(OC)ccc12	6	/	/	-7%	-10%	/
COc1cccc(Oc2cn[nH]c2-c2ccc(O)cc2O)c1	-16	?	?	-17%	?	7%
COc1ccc(CN2Cc3cnnn3-c3ccccc3C2c2ccccc2)cc1 (stereo not drawn)	-17	1.3µM*	/	?	?	/
CCCN1C(=O)C[C@H](S(=O)(=O)c2ccccc2)[C@H]1c1ccccc1	-14	/	/	/	/	/
CCCOc1ccc(C(=O)Nc2ccc(S(=O)(=O)N3C[C@@H]4C[C@@H](C3)c3cccc(=O)n3C4)cc2)cc1	-14	3.2µM*	3%	?	?	/
CCn1cc([N+](=O)[O-])c(C(=O)N2N=C3/C(=C/c4cccs4)CCCC3C2c2cccs2)n1 (stereo not drawn)	43	10µM*	-28%	/	/	?
Cc1cccc(N2CCN(CCCNc3ncnc4onc(-c5ccc(F)cc5)c34)CC2C)c1 (stereo not drawn)	-38	/	/	-8%	-15%	-15%[46.1 µM]
O=C(Nc1ccc(N2CCCC2)c(Cl)c1)c1ccc2c(c1)OCCO2	-4	?	?	-8%	-19%	?
O=C(CCc1ccccc1)NCC1(c2ccccc2)CCCC1	-4	13%	5.6µM*	-23%	-3%	?
CCN(C(=O)C(C)N1C(=O)/C(=C/c2ccco2)SC1=S)C1CCS(=O)(=O)C1 (stereo not drawn)	?	14µM*	/	/	/	/
